Compounds with a hit are over-represented: about 6.2% of the library has one in this group of screens.
RORgamma inh: inhibitors of mouse ROR gamma transcriptional activity; P51450; Drosophila S2 Gal4-RORgamma UAS-luciferase reporter, 20 h; Potency, µM (titrated, usually from 53.6 µM), inactives show top-dose activity change, negative = inhibition, usual class: inhibitors; actives 5.4% (n = 310,000); AID 2551; further: nearly all actives have a fitted effect of over 60% in size
Target sequence (P51450 whole entry, looked up, the tested form may be a part): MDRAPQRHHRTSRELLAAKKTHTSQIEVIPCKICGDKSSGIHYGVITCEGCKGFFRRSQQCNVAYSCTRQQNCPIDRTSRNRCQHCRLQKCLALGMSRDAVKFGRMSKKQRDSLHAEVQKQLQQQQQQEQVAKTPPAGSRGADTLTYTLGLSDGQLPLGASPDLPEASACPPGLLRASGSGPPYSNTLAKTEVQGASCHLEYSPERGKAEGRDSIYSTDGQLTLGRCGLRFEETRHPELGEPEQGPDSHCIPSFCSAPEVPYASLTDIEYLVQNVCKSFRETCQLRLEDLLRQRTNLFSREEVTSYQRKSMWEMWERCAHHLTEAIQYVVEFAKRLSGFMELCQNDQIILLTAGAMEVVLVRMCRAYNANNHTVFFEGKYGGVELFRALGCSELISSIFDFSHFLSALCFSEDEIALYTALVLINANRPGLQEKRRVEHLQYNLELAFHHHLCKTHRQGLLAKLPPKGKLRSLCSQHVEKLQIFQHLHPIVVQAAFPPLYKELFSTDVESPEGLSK
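Compounds are pin-transferred onto Drosophila Schneider cells expressing a copper-inducible Gal4–ROR gamma transactivation domain fusion. After 1 hr, copper sulfate is added to 700 uM final; luciferase is read 20 hr later.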
KinaseGlo FLuc: blocks Kinase-Glo luciferase, a counter-screen artifact; Q27757; Kinase-Glo luciferase, ATP luminescence, 8 min; Potency, µM (doses to about 38.3 µM), inactives show at the top dose activity change, negative = inhibition, actives largely listed as inhibitors; actives 0.28% (n = 200,000); AID 1379; further: nearly all actives have a fitted effect of over 60% in size
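Recombinant Kinase-Glo luciferase, 10 uM ATP (linear range), luciferin; imidazole pH 7.2 / KCl / MgCl2 / Tween / BSA buffer; 8 min RT; luminescence.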
Gal4-VP16 FLuc: counter-screen for ROR gamma inhibitors: Gal4-VP16 reporter; Drosophila S2 Gal4-VP16 UAS-luciferase, luminescence, 20 h; Potency, µM (top dose mostly 53.6 µM), inactives show top-dose activity, negative = inhibition, hits mostly inhibitors; actives 3.5% (n = 310,000); AID 2546;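 further: Gal4-VP16 expression switched on by copper sulfate through the metallothionein promoter; nearly all actives have a fitted effect of over 50% in size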
Active calls of the source: *; ? = inconclusive; / = not tested or not shown; ! = not active in a repeat; [ ] = another dose, or the depositor's remark. The call rests on the fitted dose curve; in most records, active means well fitted curve in the direction sought with a large enough effect; inconclusive means small, poorly fitted or top-dose-only effect, or another doubt; inactive means no such curve, though single readings can be large; an effect the other way counts as inactive or inconclusive. On the % scale 0 is the no-effect control and ±100 the full control effect; potency means the concentration at half of the fitted maximal effect.

SMILES	RORgamma inh	KinaseGlo FLuc	Gal4-VP16 FLuc
COc1ccc(-c2noc(CCC(=O)NC3CCCCCC3)n2)cc1	25.0%	/	-5.9%
O=C(COC(=O)c1ccccc1C(=O)c1ccc(Cl)c([N+](=O)[O-])c1)NC1CC1	?	-3.0%	0.4%
CC(=O)Nc1scc(C)c1-c1nc2ccccc2s1	1.12µM*	/	8.91µM*
CC(C)(C)c1ccc2c(c1)OC(C(=O)N/N=C\c1ccccn1)CO2 (stereo unspecified)	?	-0.8%	17.8µM*
Cn1c(SCC(=O)N/N=C/C=C\c2ccco2)nc2ccccc21	0.398µM*	-9.6%	?
CCOC(=O)N/N=C/c1c(C)nn(-c2ccccc2Cl)c1Cl	?	1.5%	?
CCCCC(=O)NNC(=S)NC(=O)c1cccc([N+](=O)[O-])c1	1µM*	3.1%	0.891µM*
NC(=O)CNc1ncc(C(F)(F)F)cc1Cl	-5.3%	0.4%	-9.4%
COc1cc2c(cc1OC)C(C(C(=O)N(CCc1ccc(OC)c(OC)c1OC)CCc1ccc(OC)c(OC)c1OC)c1ccccc1)=NCC2 (stereo unspecified)	-14.6%	2.6%[39.9 µM]	2.5%
ClCCl	10.0%	/	6.9%
Cc1cc(Cc2cc(C)c(N)cc2N)c(N)cc1N	/	-7.0%[7.66 µM]	/
Cc1cccc(C)c1NC(=O)c1ccc(-c2ccc(Cl)cc2Cl)o1	-1.5%	0.4%	-1.1%
Cc1cccc(N(C)Cc2nnc(-c3cccc(Br)c3)o2)c1	-11.5%	/	0.9%
CCCCN1CNC(=S)N(Cc2ccccc2)C1	3.98µM*	0.3%	5.62µM*
Cc1ccnc(NCc2c(O)ccc3ccccc23)c1	-1.9%	/	-6.9%
O[C@@H](c1cc(C(F)(F)F)nc2c(Cl)cc(Cl)cc12)C1CCCCN1 (stereo partly specified)	/	-3.2%[7.66 µM]	/
C[C@H](NC(=O)c1nc[nH]c1C(=O)NCc1ccccc1)C(=O)OCc1ccccc1	?	/	-20.8%
O=C1/C(=N\S(=O)(=O)c2cccs2)C([n+]2ccccc2)=C([O-])c2ccccc21	-0.3%	/	?
COc1cccc(NC(=S)N2c3ccccc3CC2C)c1 (stereo unspecified)	22.4µM*	/	?
COc1cc(NC(=S)N2CCN(C(c3ccccc3)c3ccccc3)CC2)cc(OC)c1	4.47µM*	0.7%	0.4%[0.365 µM]
NC(CCC(=O)N[C@@H](CS)C(=O)NCC(=O)O)C(=O)O (stereo partly specified)	-16.4%	-4.6%	-2.2%
O=S(=O)(CCc1ccccc1)c1nnnn1-c1ccc(F)cc1Br	-39.4%	0.9%	-6.3%
C=CCN1C(=O)C(Cc2ccc(OC)cc2)S/C1=N\N=C\c1cccs1 (stereo unspecified)	2.4%	-5.3%	9.5%
CC(C)CN1CN(Cc2ccco2)CNC1=S	2.24µM*	2.6%	?
COc1ccc(N(CC2CO2)S(=O)(=O)c2ccccc2)cc1 (stereo unspecified)	0.1%	-1.6%	-14.3%
SMILES	RORgamma inh	KinaseGlo FLuc	Gal4-VP16 FLuc
COc1ccc(/C=C/C(=O)NC(=S)N2CCN(c3ccccc3OC)CC2)cc1	1.6%	/	-0.8%
CCCn1nnc(NC(=O)c2ccc(-c3ccccc3)cc2)n1	-2.3%	10.0%	28.3%
O=S(=O)(NC(=S)NC1CCCCC1)c1ccc(Br)cc1	4.47µM*	1.3%	?
C/C(N)=C(/C#N)C(=O)CSc1nc2ccccc2c(=O)n1Cc1ccc(C)cc1	2.51µM*	-0.1%	3.98µM*
O=C(c1cccs1)N1CCc2ccccc21	0.3%[0.365 µM]	-14.6%	/
COCCCNC(=S)Nc1ccccc1C	?	-1.8%	-23.6%
Cc1[nH]cnc1C(=O)N/N=C/c1ccc([N+](=O)[O-])s1	-30.3%	/	?
CC1CCCCC1NC(=O)c1ccc(NC2=NC3CS(=O)(=O)CC3S2)cc1 (stereo unspecified)	-14.9%	/	3.9%
O=[N+]([O-])c1cc(/C=N\Nc2ccccn2)ccc1Cl	-33.5%	/	?
Cc1ccnc2nc(C(=O)Nc3ccc4c(c3)OCO4)nn12	?	12.6µM*	?
CCN(CC)C(=O)CS(=O)(=O)CC(=O)Nc1cc(OCCOC)c(Cl)cc1Cl	10.2%	/	-1.7%
Cc1cc(NC(=O)CSc2nnc(-c3cccc(Cl)c3)o2)no1	?	/	-4.5%
Cc1c(C)n(CCCN(C)C)c2ncnc(NCc3ccccc3)c12	-6.0%	/	1.7%
COC(=O)c1c(NC(=O)CCc2ccc(C)o2)sc(C)c1C	?	-0.5%	12.6µM*
O=[N+]([O-])c1cccc(S(=O)(=O)NCc2ccncc2)c1	23.4%	/	10µM*
CC(C)C(NS(=O)(=O)c1cccs1)C(=O)NCc1ccccc1 (stereo unspecified)	-6.7%	/	1.4%
O=C(/C=C/c1ccccc1)NCCCNC(=O)/C=C/c1ccccc1	-1.7%	1.3%	-16.1%
COc1ccc(-c2nn(-c3ccccc3)cc2C(=O)O)cc1	4.1%	5.6%	-27.0%
Cc1ccc(O)c(NC(=S)NC(=O)CC(C)C)c1	?	-4.8%	?
CCc1ccc(-c2cc(C(=O)N/N=C/c3ccco3)[nH]n2)cc1	20µM*	-5.4%	2.2%[10 µM]
O=C(NO)c1ccccc1	-10.8%	/	1.6%
CCn1cc(-c2csc(N)n2)c(C)n1	1.1%	-1.4%	5.4%[10 µM]
COc1ccc(-c2cn[nH]c2-c2ccc(OCc3ccc([N+](=O)[O-])cc3)cc2O)cc1	2.82µM*	1.2%	2µM*
CCOc1ccc(OCc2cccc(C(=O)N3CCCC3)c2)cc1	?	-3.5%	-0.3%
O=C(NNC1OC(CO)C(O)C(O)C1O)c1cccc(Br)c1 (stereo unspecified)	11.2µM*	-0.3%	11.3%[10 µM]
SMILES	RORgamma inh	KinaseGlo FLuc	Gal4-VP16 FLuc
CCc1c(C)nc2ncnn2c1Nc1ccc(C)cc1	-25.3%	/	-1.7%
C#CC(CC)(CC)NC(=O)c1c(C)noc1C	2.7%	1.1%	-3.0%
CC(CNc1nc2ccc(Cl)cc2n2cnnc12)c1ccccc1 (stereo unspecified)	31.2%	/	-13.0%
O=[N+]([O-])c1c(NCCCO)cc(N2CCN(Cc3ccc4c(c3)OCO4)CC2)c2nonc12	5.01µM*	-1.0%	3.55µM*
CC(C)Cn1c(CNC(=O)c2ccccc2)nc2ccccc21	15.8µM*	-7.4%	?
O=c1cnc2cnc(Nc3ccccc3)nc2n1C[C@H]1CCCO1	-37.4%	-1.4%	?
CC1CCN(C(=O)c2cc3ccccc3o2)CC1	?	-5.5%	3.9%
Cc1cccn2cc(CNc3ccccc3)nc12	?	-3.0%	0.8%
c1nc(N2CCNCC2)c2cc(-c3ccc4c(c3)OCO4)ccc2n1	18.3%	-0.1%	-5.0%
CC1(C)Cc2c(cnn2-c2ccc(F)cc2)C(NC(=O)CCN2CCCC2=O)C1 (stereo unspecified)	42.7%	/	?
Cc1cccnc1NC(=O)C1CCN(S(=O)(=O)c2cccs2)CC1	-2.7%	-0.2%	2.3%

Source: PubChem BioAssay
